VDR inh = inhibitors of human vitamin D receptor. P11473. VDR-SRC2-3 peptide fluorescence polarization, 2 h. Potency, µM, most hits filed as inhibitors. 400,000 tested, 0.93% active. AID 504847
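After 23 nl compound addition and a short centrifugation, plates sat for 2 hours at ambient temperature; polarization of fluorescence then indicated loss of VDR binding to peptide SRC2-3.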
BAZ2B inh = inhibitors of human BAZ2B bromodomain. AID 504333. AlphaScreen BAZ2B-H3K14Ac peptide displacement. Q9UIF8. 360,000 tested, 4.4% active. Potency, µM (titrated, usually from 114 µM), usual class: inhibitors; further: nearly all actives have a fitted effect of over 60% in size
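Compounds, titrated to a top concentration of 110 uM, were incubated 30 min at room temperature with preformed BAZ2B/acetyl-K14 H3 peptide complex (50 nM each). Proximity signal was measured by AlphaScreen after 20 min with beads.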
HP1b chromo inh = HP1-beta chromodomain-methylated histone interaction inhibition | P83916 | Potency, µM (top dose mostly 114 µM), hits mostly inhibitors | AlphaScreen HP1-beta / biotin-H3K9me3 peptide binding | 390,000 tested, 0.56% active | AID 540317; further: nearly all actives have a fitted effect of over 70% in size
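Compound inhibition of the preformed complex between 50 nM HP1-beta and 50 nM biotinylated H3K9me3 peptide was read by AlphaScreen. Buffer was PBS pH 7.4 with 0.01% Tween-20. Incubations ran 30 min at room temperature, with 10 ug/mL donor/acceptor beads.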
PLK1 PBD block = PLK1 (human) polo-box domain binding inhibition; AID 720504; Plk1 PBD binding of FITC phosphopeptide, fluorescence polarization; Potency, µM, actives largely listed as inhibitors; P53350; 360,000 tested, 2.8% active; further: series mostly up to about 57 µM; nearly all actives have a fitted effect of over 65% in size
L3MBTL1 inh = L3MBTL1 (human) inhibition. AID 485360. AlphaScreen L3MBTL1–H3K9me1 peptide binding. Q9Y468. 230,000 tested, 0.66% active. Potency, µM (titrated, usually from 57.1 µM), actives largely listed as inhibitors; further: nearly all actives have a fitted effect of over 60% in size
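L3MBTL1 50 nM + b-AHA-H3(1-15)K9me1 75 nM, 30 min RT; compound added, 30 min RT; streptavidin donor/Ni-chelate acceptor beads 10 ug/mL each final, 30 min RT dark; AlphaScreen read.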
JMJD2A Tudor = inhibitors of human JMJD2A Tudor domain; AlphaScreen JMJD2A-Tudor / H3K4me3 peptide binding; Potency, µM (top dose mostly 114 µM), most hits filed as inhibitors; O75164; 390,000 tested, 4.4% active; further: nearly all actives have a fitted effect of over 50% in size
Numbers stand for hits; - = inactive; ? = inconclusive; . = no result given; [ ] = dose if it differs, or a comment. Hits are enriched below; roughly 6.9% of the tested compounds scored in any of these assays. The call rests on the fitted dose curve; in most records, active means well fitted curve in the direction sought with a large enough effect; inconclusive means small, poorly fitted or top-dose-only effect, or another doubt; inactive means no such curve, though single readings can be large; an effect the other way counts as inactive or inconclusive.

SMILES	VDR inh	BAZ2B inh	HP1b chromo inh	PLK1 PBD block	L3MBTL1 inh	JMJD2A Tudor
COc1ccc(C2CC(=O)Oc3c(C(CCN4CCN(c5ccccc5)CC4)c4ccc(N(C)C)cc4)c(OC)cc(OC)c32)cc1 (stereo not drawn)	-	4.47µM	?	-	.	5.01µM
CN(C)CCCNc1ncnc2sc(-c3ccccc3)cc12	-	56µM	?	-	.	5.6µM
Cc1ccccc1OCC(=O)N(Cc1ccc(N(C)C)cc1)C1CCS(=O)(=O)C1 (stereo not drawn)	-	-	-	-	-	?
Cc1ccc(-c2nn(-c3ccc(F)cc3F)c3c2cnc2c(F)cccc23)cc1	-	-	-	.	.	-
CC(C(=O)Nc1cc([N+](=O)[O-])ccc1Cl)N1CCN(c2ccc(O)cc2)CC1 (stereo not drawn)	-	-	71µM	-	?	25µM
Nc1nc(NC(=O)/C=C\C(=O)O)nn1-c1ccccc1	-	22µM	-	-	.	-[11.4 µM]
COC(=O)c1sccc1N/N=C/c1cccc(Oc2ccccc2)c1	-	-	-	-	-	-
Cc1cccc(N2CCN(C(=O)c3cnn(-c4ccccc4)c3C3CCN(C(=O)OC(C)(C)C)CC3)CC2)c1C	-	-	-	.	.	?
CC(/C=C1\SC(=S)N(NC(=O)c2ccc(C)cc2)C1=O)=C\c1ccccc1	-	?	-	-	-	?
Cc1ccccc1CNc1nc(N)n(-c2ccccc2)n1	-	-	-	-	-	-
O=C(O)c1nc2ccccc2nc1C(=O)O	-	79.4µM	-	-	-	20µM
COc1cc(C(CCN2CCCC2)c2c(OC)cc(OC)c3c2OC(=O)CC3c2ccc(N(C)C)cc2)cc(OC)c1OC (stereo not drawn)	-	.	?	.	.	28.2µM
O=C1CCCc2cc(S(=O)(=O)NCC3CCC(C(=O)Nc4ccc(Cl)cc4)CC3)ccc2N1 (stereo not drawn)	-	-	-	.	.	-
CCN(CC)S(=O)(=O)c1ccc(C(=O)Nc2nnc(CSC)o2)cc1	-	79.4µM	-	-	-	-
NCCCC[C@@H]1NC(=O)[C@H](CCC(=O)O)NC(=O)c2cc([N+](=O)[O-])cc(I)c2SC[C@@H](C(=O)NCC(N)=O)NC1=O	-	?	-	-	-	22µM
COc1ccccc1OCCCOc1cccc(/C=C2\SC(=O)NC2=O)c1	?	79µM	-	21µM	-[2.29 µM]	22µM
Cc1ccc(-c2cc(C(=O)N3CC(C)OC(C)C3)c3ccccc3n2)o1 (stereo not drawn)	-	-	-	-	-	-
COc1ccc(C(CC(=O)N2CCN(c3ccccc3)CC2)c2c(OC)cc(OC)c3ccc(=O)oc23)cc1 (stereo not drawn)	-	-	-	-	.	?
O=C(Cc1ccc(Cl)cc1)Nc1ccc(N2CCCC2)cc1	-	-	-	-	.	-
O=C(c1cccc(F)c1)N1CCN(Cc2ccc3c(c2)OCO3)CC1	-	50.1µM	?	-	-[2.29 µM]	1µM
Cc1ccc(C(=O)/C=C/c2ccc(Br)cc2)o1	?	-	-	-	-	-
O=C(O)CCN1C(=O)/C(=C2\C(=O)N(Cc3ccccc3Cl)c3ccccc32)SC1=S	.	7.94µM	.	.	.	.
O=C(O)Cc1sc(Nc2cccc3ccccc23)nc1-c1ccccc1	-	?	-	-	-	?
COc1ccc(Cn2c(CCC(=O)Nc3cc(C)cc(C)c3)nc3cccnc32)cc1	-	-	-	.	.	-
CCOC(=O)c1ccccc1NC(=O)c1cn(CC)c2nc(C)ccc2c1=O	?	-	-	26.7µM	-	-[11.4 µM]
SMILES	VDR inh	BAZ2B inh	HP1b chromo inh	PLK1 PBD block	L3MBTL1 inh	JMJD2A Tudor
O=C(Nc1ccc(C(=O)O)cc1)/C(=C\c1ccc([N+](=O)[O-])cc1)NC(=O)c1ccco1	.	.	.	-	.	.
CCCC(=O)Nc1cc(S(=O)(=O)N2CCOCC2)ccc1N1CCCCC1	89µM	.	-	24µM	-	-
COc1ccc(S(=O)(=O)N(CC(=O)Nc2ccc3c(c2)OCO3)c2ccc(C)cc2)cc1	-	?	-	.	.	-
N/C(=N\OC(=O)COc1ccc(Br)cc1Cl)c1ccccn1	-	-	-	-	-	79µM
Fc1ccccc1OCCCN1CCOCC1	-	?	?	-	.	4.5µM
COc1ccc(-n2c(COc3ccc(C)cc3)n[nH]c2=S)cc1	-	-	-	-	-	-
Cc1cc(C(=O)NNC(=S)NC(C)c2ccccc2)c2ccccc2n1 (stereo not drawn)	-	-	-	-	-	-
Cc1ccc(C)c(N2CCN(C(=O)c3ccc4[nH]c(C)c(C)c4c3)CC2)c1	-	-	-	.	.	79µM
COC(=O)c1ccccc1NC(=S)NC(=O)COc1ccccc1Cl	-	-	-	?	-	-
COc1ccc(NC(=O)c2ccco2)cc1NC(=O)c1ccco1	-	-	-	-	-	-
COc1ccc2c(c1)c1c(c(=O)n(-c3cccc(C)c3)c(=O)n1CC(=O)Nc1c(C)cc(C)cc1C)n2C	-	-	-	.	.	-
Cc1ccc(CNC(=O)CC2(CC3=NS(=O)(=O)c4ccccc4N3)CCCC2)cc1	-	-	-	-	-	-
O=S(=O)(c1ccc(F)cc1)N1CCC(N2CCCCCC2)CC1	-	?	?	-	-	?
CCn1c(CN2CCC(C)CC2)nc2cc(NC(=O)COc3ccc([N+](=O)[O-])cc3)ccc21	-	-	-	.	.	-
O=C(OCCN1C(=O)c2cccc3c(N4CCOCC4)ccc(c23)C1=O)c1cccc(Cl)c1	-	-	-	21µM	-	-
N=c1oc2ccc3ccccc3c2cc1C(N)=S	-	-	-	23.8µM	-	-
CN(C)c1ccc(CNS(=O)(=O)c2csc(C(N)=O)c2)cc1	-	-	-	-	.	-
CCOC(=O)Cn1nc(N2CCN(c3ccc(F)cc3)CC2)ccc1=O	-	.	-	.	.	-
O=C(NCCc1ccc(Cl)cc1)C1CCCN1C(=O)Nc1ccccc1 (stereo not drawn)	-	-	-	-	-	-
Cc1oc(=O)c(NC(=O)c2cccc(Cl)c2)cc1C(=O)c1ccccc1	40µM	-	-	-	-	-
CCN1CCN(CC2CC3C=CC2C3)CC1 (stereo not drawn)	-	50µM	?	-	-	1.3µM
O=C1CCCC2=C1C1(CCC1)N=C(Nc1nc3ccccc3o1)N2	.	.	.	.	.	-
Cc1cccc(CNC(=O)c2ccc3c(c2)N(C)C(=O)C2CCCCN32)c1 (stereo not drawn)	-	-	-	.	.	-
Cc1ccc(NC(=O)CSc2nc(-c3ccco3)nc3cc(=O)[nH]n23)cc1C	-	40µM	-	.	.	-
CCN(CC(=O)Nc1ccc(NC(C)=O)cc1)C(=O)c1ccccc1SCc1c(C)noc1C	-	56µM	-	-	-	-
O=C(Nc1cccc(C(=O)O)c1)/C(=C\c1ccc(F)cc1)NC(=O)c1ccco1	-	-	-	-	.	-
CC(C)CNc1cc(NC2CCCCC2)c2c3c(onc13)-c1ccccc1C2=O	?	25µM	?	.	.	28µM
Cc1cn([C@H]2C[C@H](O)[C@@H](CCC(=O)NCCc3cccs3)O2)c(=O)[nH]c1=O	.	.	.	-	.	.
O=C(Nc1nccs1)c1cc(-c2ccccc2)nc2ccccc12	-	-	-	-	-	-

Compound activity: PubChem, National Center for Advancing Translational Sciences (NCATS)
